Laboratory results taken from PubChem BioAssay (NCATS).
Several values for one entry are separate records, joined by “and”; a condition that tells them apart may be missing. Equal values may be shown once. A number with no mark means an inactive call. Records with an inconclusive call do not appear. Activity calls are given as the source filed them. Unless noted, the call rests on the fitted dose curve; in most records, active means well fitted curve in the direction sought with a large enough effect; inconclusive means small, poorly fitted or top-dose-only effect, or another doubt; inactive means no such curve, though single readings can be large; an effect the other way counts as inactive or inconclusive.

Columns and labels:
[1] = AP1 Signaling Pathway (AID 357; active means well fitted curve in either direction with a large enough effect, not every such curve was filed as active; further: on the % scale 0 is the no-effect control and ±100 the full control effect); details: ME-180 AP-1-bla reporter, EGF-induced, beta-lactamase ratio, 5 h; at 17.2 µM (top of the series) unless noted
Outline: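 AP-1-bla ME-180 cells with beta-lactamase reporter under AP-1 response element, stimulated with EC50 EGF; compounds titrated, 5 hours at 37 degrees Celsius. CCF4 read at 460/530 nm ratio; positive and negative modulators judged by AC50.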

[2] = NFAT Signaling Pathway (AID 444; active means well fitted curve in either direction with a large enough effect, not every such curve was filed as active;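 further: carbachol stimulus at about its EC50 of 1 µM final; on the % scale 0 is the no-effect control and ±100 the full control effect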); details: Jurkat NFAT-bla M1, carbachol, beta-lactamase ratio, 5 h; at 17.2 µM (top of the series) unless noted
Outline: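 Jurkat cells with NFAT-driven β-lactamase reporter and co-expressed M1 receptor, stimulated with carbachol (final 1 uM, ~EC50), compound titration, 5 h at 37 °C. CCF4 loaded 1 h at RT; 460/530 nm ratio gave %activity and AC50.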

[3] = Stat Signaling Pathway (AID 446; active means well fitted curve in either direction with a large enough effect, not every such curve was filed as active;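 further: ME-180 cervical cancer cells given 40 pM IL-6 alongside compound; SIE-controlled beta-lactamase reporter measured as 460/530 nm FRET emission ratio; on the % scale 0 is the no-effect control and ±100 the full control effect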); details: ME-180 (cervical carcinoma) SIE beta-lactamase reporter, IL-6 stimulated, 5 h; at 17.2 µM (top of the series) unless noted
Outline: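 FRET read-out (405 nm excitation, 460/530 nm emission) of a beta-lactamase reporter under a STAT-inducible element in ME-180 cervical carcinoma cells. Cells with compound receive 40 pM IL-6 for 5 h. Values are normalised to AC90 stimulation and AC90 JAK-inhibitor controls.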

[4] = target: Glucocorticoid receptor (Homo sapiens) (UniProt P04150); assay: GR-GFP Redistribution (AID 450;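 active means compounds whose dose series gives a full or clear partial fitted curve of increased nuclear translocation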; further: potency means the concentration at half of the fitted maximal effect); details: U2OS GR-GFP nuclear translocation, laser cytometry, 2 h
Sequence of Glucocorticoid receptor (Homo sapiens) (P04150 whole entry, looked up, the tested form may be a part): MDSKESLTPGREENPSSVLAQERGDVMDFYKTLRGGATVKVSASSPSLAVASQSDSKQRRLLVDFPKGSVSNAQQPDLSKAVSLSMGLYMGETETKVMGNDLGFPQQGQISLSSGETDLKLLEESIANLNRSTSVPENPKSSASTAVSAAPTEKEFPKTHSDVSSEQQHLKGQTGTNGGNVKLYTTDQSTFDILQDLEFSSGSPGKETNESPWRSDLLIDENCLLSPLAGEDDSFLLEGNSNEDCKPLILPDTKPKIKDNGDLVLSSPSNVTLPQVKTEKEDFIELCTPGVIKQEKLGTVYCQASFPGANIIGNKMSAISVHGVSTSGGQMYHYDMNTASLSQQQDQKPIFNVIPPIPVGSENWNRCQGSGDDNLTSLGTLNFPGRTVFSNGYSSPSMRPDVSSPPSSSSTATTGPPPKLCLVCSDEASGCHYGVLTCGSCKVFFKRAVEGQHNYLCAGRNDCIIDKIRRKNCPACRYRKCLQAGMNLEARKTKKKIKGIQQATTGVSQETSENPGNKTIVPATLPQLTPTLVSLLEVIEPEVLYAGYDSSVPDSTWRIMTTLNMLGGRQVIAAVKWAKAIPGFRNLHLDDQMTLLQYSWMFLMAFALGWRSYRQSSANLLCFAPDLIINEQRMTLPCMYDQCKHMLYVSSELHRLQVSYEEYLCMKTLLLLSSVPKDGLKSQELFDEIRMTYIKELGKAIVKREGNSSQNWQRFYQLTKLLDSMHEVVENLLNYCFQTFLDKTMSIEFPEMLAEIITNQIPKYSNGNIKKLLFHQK

[5] = Cell Viability - HepG2 (AID 433; calls by dose curve;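 further: potency means the concentration at half of the fitted maximal effect; potency for ATP loss meaning cytotoxicity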); details: qHTS
Outline: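 In this qHTS format, a 40 h, 37 °C compound incubation of HepG2 cells in complete medium precedes a 20 min CellTiter-Glo step at room temperature. Tamoxifen and doxorubicin serve as positive controls; Hill-equation fits yield AC50.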

[6] = Cell Viability - MRC5 (AID 434; calls by dose curve;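 further: potency means the concentration at half of the fitted maximal effect; potency reflects cytotoxicity seen as loss of intracellular ATP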); details: MRC5 lung fibroblast viability, qHTS
Outline: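 ATP luminescence read-out (CellTiter-Glo, 20 min RT) after 40 hr, 37 °C compound exposure of 1500 MRC5 cells/well. Data normalized to DMSO (basal) and 100 uM tamoxifen (100% inhibition); AC50 from standard Hill equation.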

[7] = Cell Viability - SK-N-SH (AID 435; calls by dose curve; further: potency means the concentration at half of the fitted maximal effect); details: SK-N-SH neuroblastoma cell viability qHTS
Outline: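 Human neuroblastoma line, 40 h exposure at 37 °C, ATP quantified via luciferase luminescence; DMSO and 100 uM tamoxifen define 0 and 100% inhibition for AC50 fitting.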

[8] = target: Glucocorticoid receptor (Homo sapiens) (UniProt P04150); assay: GR-EFC Redistribution (AID 451; calls by dose curve; further: potency means the concentration at half of the fitted maximal effect); details: CHO-K1 GR-EFC translocation, beta-gal luminescence, 2 h
Outline: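 CHO-K1 cells expressing nuclear EA and GR-ED fragments of b-gal; compounds titrated up to 46 uM final, 2 h at 37 C. GR nuclear translocation read as complemented b-gal luminescence after 1 h RT detection.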

[9] = Cell Viability - N2a (AID 540); details: N2a mouse neuroblastoma cell viability; activity change, negative = cytotoxicity: at 92.2 µM (top of the series); further: nearly all actives have a fitted effect of over 45% in size; further: potency means the concentration at half of the fitted maximal effect;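 on activity change, negative = cytotoxicity: plate controls were DMSO alone for no effect and tamoxifen control for full effect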
Outline: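 N2a mouse neuroblastoma, 1500 cells/well, 5 hr settle; compound 40 hr, 37 °C; CellTiter-Glo 20 min RT; luminescence; Hill-fit AC50.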

[10] = Cell Viability - NIH 3T3 (AID 541); details: NIH 3T3 cell viability, qHTS; activity change, negative = cytotoxicity: at 92.2 µM (top of the series); further: nearly all actives have a fitted effect of over 25% in size; further: potency means the concentration at half of the fitted maximal effect;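 on activity change, negative = cytotoxicity: plate controls were DMSO alone for no effect and tamoxifen positive control for full effect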
Outline: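 qHTS format; 40 hr compound exposure, 37 °C; CellTiter-Glo luminescence (cellular ATP) read-out after 20 min at RT. Decrease in ATP = cytotoxicity; AC50 from standard Hill fit.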

[11] = Cell Viability - SH-SY5Y (AID 544); details: SH-SY5Y neuroblastoma cell viability; viability change, negative = cytotoxic: at 92.2 µM (top of the series); further: nearly all actives have a fitted effect of over 55% in size; further: potency means the concentration at half of the fitted maximal effect;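 on viability change, negative = cytotoxic: 0% = DMSO alone and -100% = 100 µM tamoxifen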
Outline: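 SH-SY5Y, 1500 cells/well, 5 hr pre-incubation 37 °C; cpd 40 hr 37 °C; CellTiter-Glo 20 min RT; luminescence (ATP) read. qHTS concentration-response, Hill fit → AC50. Tamoxifen, doxorubicin as positive controls.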

[12] = target: 3',5'-cyclic-AMP phosphodiesterase 4B (Homo sapiens) (UniProt Q07343); assay: qHTS Assay for Inhibitors of PDE-IV (AID 607; active means well fitted activation curve with a large enough effect in the main read-out, with a control signal flat, not every such curve was filed as active; further: % of control where 0% means no effect)
Sequence of 3',5'-cyclic-AMP phosphodiesterase 4B (Homo sapiens) (Q07343 whole entry, looked up): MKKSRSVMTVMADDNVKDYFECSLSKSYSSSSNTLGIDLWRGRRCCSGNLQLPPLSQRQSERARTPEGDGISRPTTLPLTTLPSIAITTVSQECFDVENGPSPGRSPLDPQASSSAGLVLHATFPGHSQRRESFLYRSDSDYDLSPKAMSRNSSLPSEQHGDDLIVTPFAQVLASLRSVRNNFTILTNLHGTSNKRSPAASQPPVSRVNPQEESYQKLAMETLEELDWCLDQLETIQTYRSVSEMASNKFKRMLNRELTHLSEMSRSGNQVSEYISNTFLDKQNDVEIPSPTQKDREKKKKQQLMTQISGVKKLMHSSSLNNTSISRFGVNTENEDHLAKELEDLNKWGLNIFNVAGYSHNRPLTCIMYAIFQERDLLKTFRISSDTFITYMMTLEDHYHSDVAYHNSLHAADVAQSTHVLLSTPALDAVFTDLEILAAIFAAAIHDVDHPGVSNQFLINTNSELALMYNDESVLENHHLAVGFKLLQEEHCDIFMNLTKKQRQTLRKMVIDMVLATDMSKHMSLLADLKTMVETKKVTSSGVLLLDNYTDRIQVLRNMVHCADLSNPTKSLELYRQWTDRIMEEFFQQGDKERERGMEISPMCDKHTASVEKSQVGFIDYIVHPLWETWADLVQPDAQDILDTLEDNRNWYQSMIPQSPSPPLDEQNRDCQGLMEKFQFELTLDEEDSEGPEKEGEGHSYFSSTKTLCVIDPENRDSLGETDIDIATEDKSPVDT
Outline: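 Cell-based read-out of cAMP via a modified cyclic nucleotide-gated channel and membrane potential dye (535/590 nm) in HEK293 cells expressing PDE4 endogenously. Compounds tested up to 22.9 uM final; 100 uM RO 20-1724 reference.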

[13] = Cell Viability - BJ (AID 421; calls by dose curve;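 further: potency means the concentration at half of the fitted maximal effect; cells exposed to compound for 40 hours at 37 °C before readout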); details: BJ fibroblast viability, qHTS
Outline: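 Cytotoxicity as drop in intracellular ATP (CellTiter-Glo, 20 min RT) after 40 hr compound exposure of BJ fibroblasts at 37 °C. Titrations scaled between DMSO and 100 uM tamoxifen, Hill-fitted for AC50.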

[14] = Cell Viability - Jurkat (AID 426;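 active means dose-dependent loss of cell ATP signal giving a full or clear fitted curve, ranked by lower potency value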; further: potency means the concentration at half of the fitted maximal effect); details: qHTS
Outline: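 Luminescent ATP read-out (CellTiter-Glo, 20 min at room temperature) after 40 hr compound exposure at 37 °C of Jurkat E6-1 cells, 5000/well. Decreased ATP taken as cytotoxicity; AC50 from standard Hill equation.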

[15] = Cell Viability - HUV-EC-C (AID 542); further: nearly all actives have a fitted effect of over 35% in size; further: potency means the concentration at half of the fitted maximal effect
Outline: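 Luminescent ATP read-out (CellTiter-Glo, 20 min room temperature) after 40 hr compound treatment of HUV-EC-C cells at 37 °C. Concentration-response data fitted with the standard Hill equation to give AC50; tamoxifen and doxorubicin served as positive controls.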

[16] = Cell Viability - H-4-II-E (AID 543); further: nearly all actives have a fitted effect of over 35% in size; further: potency means the concentration at half of the fitted maximal effect
Outline: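 qHTS, rat hepatoma H-4-II-E, 1500 cells/well; 40 hr compound exposure, 37 °C; CellTiter-Glo ATP luminescence after 20 min RT; AC50 by standard Hill fit.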

[17] = Cell Viability - Renal Proximal Tubule (AID 545); further: nearly all actives have a fitted effect of over 40% in size; further: potency means the concentration at half of the fitted maximal effect;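 on activity change, negative = cytotoxicity: 0% = DMSO only and -100% = 100 µM tamoxifen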
Outline: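 In this qHTS format, normal rat kidney-derived proximal tubule cells in complete culture medium receive compound titrations, then sit 40 hours at 37 °C before luciferase-based ATP quantitation; potency is reported as AC50 from concentration-response curves.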

[18] = Cell Viability - Mesenchymal (AID 546);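 further: cells exposed to compound for 40 hours before reading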; further: potency means the concentration at half of the fitted maximal effect;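 on activity change, negative = cytotoxicity: 0% = DMSO only and -100% = 100 µM tamoxifen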
Outline: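 Human renal mesenchymal cells (glomerulus-derived), 1000 cells/well, 5 hr 37 °C pre-incubation; compound 40 hr, 37 °C; CellTiter-Glo, 20 min RT; luminescence; AC50 via Hill equation.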

[19] = target: Mitogen-activated protein kinase 10 (Mus musculus) (UniProt Q61831); assay: JNK3 AlphaScreen Assay (AID 530; active means well fitted curve in either direction with a large enough effect, not every such curve was filed as active;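 further: kinase came from lysate of stimulated human HepG2 cells; signal reports phosphorylation of biotinylated GST-cJun 1-79 at Ser73 with 10 µM ATP; on the % scale 0 is the no-effect control and ±100 the full control effect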)
Outline: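 HepG2 lysate (IL-1b/TNFa pre-activated) + biotin-GST-cJun 1-79 + anti-pSer73 cJun; cpd titration, 15 min RT; ATP 10 uM start; Tris pH 7.6, MgCl2, DTT, vanadate; beads in EDTA buffer; AlphaScreen.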

[20] = target: Cytochrome P450 1A2 (Homo sapiens) (UniProt P05177); assay: p450-cyp1a2 (AID 410; calls by dose curve; further: potency means the concentration at half of the fitted maximal effect;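 on activity change, negative = inhibition: -100% = full effect of reference inhibitor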)
Sequence of Cytochrome P450 1A2 (Homo sapiens) (P05177 whole entry, looked up): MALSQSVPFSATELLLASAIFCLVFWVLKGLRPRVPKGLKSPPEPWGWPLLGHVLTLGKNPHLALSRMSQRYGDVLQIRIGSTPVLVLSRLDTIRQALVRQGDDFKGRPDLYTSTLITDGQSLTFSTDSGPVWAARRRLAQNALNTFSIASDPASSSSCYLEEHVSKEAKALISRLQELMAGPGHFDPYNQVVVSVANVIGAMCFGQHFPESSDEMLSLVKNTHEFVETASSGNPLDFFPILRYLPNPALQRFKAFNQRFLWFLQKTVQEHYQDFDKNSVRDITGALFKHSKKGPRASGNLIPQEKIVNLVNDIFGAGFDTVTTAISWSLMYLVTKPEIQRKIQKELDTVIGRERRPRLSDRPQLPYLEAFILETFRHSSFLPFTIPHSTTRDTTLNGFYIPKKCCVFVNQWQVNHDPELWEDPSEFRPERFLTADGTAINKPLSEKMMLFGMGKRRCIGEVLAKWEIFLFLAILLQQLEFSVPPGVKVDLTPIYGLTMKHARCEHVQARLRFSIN
Outline: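 20nM CYP1A2, 100uM Luciferin-ME (=Km), 100mM KPO4; cpd 10 min RT; +NADPH regen, 60 min RT; stop/detect 20 min; luminescence. Normalized to furafylline 57 uM = full inhibition.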

`N[C@@H](C(=O)N[C@@H]1C(=O)N2C(C(=O)O)=C(Cl)CS[C@H]12)c1ccccc1` gave an activity change, negative = inhibition [1] of 0.208%, an activity change, negative = inhibition [2] of 7.31% and an activity, negative = inhibition [3] of 1.22%. The Potency [4] was > 20.6 µM.
For `N=C(N)c1ccc(OCCCCCOc2ccc(C(=N)N)cc2)cc1`, the Potency [5] was > 92 µM, the Potency [6] was > 92 µM and the Potency [7] was > 92 µM. The activity, negative = inhibition [3] was 15.4%, the Potency [4] was > 20.6 µM and the Potency [8] was > 20.6 µM. The Potency [9] was 15.8 µM (active), the activity change, negative = cytotoxicity [10] was -80.1% (active) and the Potency [11] was “inactive”. For the same molecule, the outcome [12] was “inactive”.
For `Cc1ccnc2c1NC(=O)c1cccnc1N2C1CC1`, the Potency [13] was > 92 µM, the Potency [14] was > 92 µM and the Potency [5] was > 92 µM. For the same molecule, the Potency [6] was > 92 µM, the Potency [7] was > 92 µM and the Potency [9] was “inactive”. The activity change, negative = cytotoxicity [10] was -11%, the Potency [15] was “inactive” and the Potency [16] was “inactive”. The Potency [11] was “inactive”, the Potency [17] was “inactive” and the Potency [18] was “inactive”.
`Nc1[nH]c(=O)ncc1F` gave an activity change, negative = inhibition [1] of 0.602%, an activity change, negative = inhibition [2] of 0.663% and an activity, negative = inhibition [3] of -4.22%. For the same molecule, the Potency [4] was > 20.6 µM, the Potency [8] was > 20.6 µM and the outcome [12] was “inactive”.
`CCC(=O)O[C@]1(C(=O)CCl)[C@@H](C)C[C@H]2[C@@H]3CCC4=CC(=O)C=C[C@]4(C)[C@@]3(F)[C@@H](O)C[C@@]21C` gave an activity change, negative = inhibition [1] of 3.85%, an activity change, negative = inhibition [2] of -24.5% and an activity, negative = inhibition [3] of -5.77%. For the same molecule, the Potency [4] was < 5.9e-06 µM (active).
`COc1ccccc1OCC(O)COC(N)=O` (stereo not drawn) showed an activity change, negative = inhibition [1] of 9.66%, an activity change, negative = inhibition [2] of -29.9% and an activity, negative = inhibition [3] of 6.13%. For the same molecule, the Potency [4] was > 20.6 µM.
For `O=C(N[C@H](CO)[C@H](O)c1ccc([N+](=O)[O-])cc1)C(Cl)Cl`, the Potency [13] was > 92 µM, the Potency [14] was > 92 µM and the Potency [5] was > 92 µM. The Potency [6] was > 92 µM, the Potency [7] was > 92 µM and the Potency [9] was “inactive”. For the same molecule, the activity change, negative = cytotoxicity [10] was -14.2%, the Potency [15] was “inactive” and the Potency [16] was “inactive”. The Potency [11] was “inactive”, the Potency [17] was “inactive” and the Potency [18] was “inactive”.
In the case of `Cc1ccc(S(=O)(=O)N[C@@H](Cc2ccccc2)C(=O)CCl)cc1`, the activity, negative = inhibition [3] is reported as -65.8% [at 38 µM] (active), the Potency [4] is reported as > 46 µM and the Potency [8] is reported as > 46 µM.
In the case of `CCn1cc(C(=O)O)c(=O)c2cc(F)c(N3CCNCC3)cc21`, the activity change, negative = inhibition [1] is reported as -6.52% and 0.998%, the activity change, negative = inhibition [2] is reported as 1.51% and 17.3% and the activity, negative = inhibition [3] is reported as 1.48% and 7%. For the same molecule, the Potency [4] was > 20.6 µM, the Potency [8] was > 20.6 µM and the outcome [12] was “inactive”.
With `O=C(O)c1cc(=O)[nH]c(=O)[nH]1` the Potency [13] was > 92 µM, the Potency [14] was > 92 µM and the Potency [5] was > 92 µM. For the same molecule, the Potency [6] was > 92 µM, the Potency [7] was > 92 µM and the Potency [9] was “inactive”. For the same molecule, the activity change, negative = cytotoxicity [10] was -4.07%, the Potency [15] was “inactive” and the Potency [16] was “inactive”. The Potency [11] was “inactive”, the Potency [17] was “inactive” and the Potency [18] was “inactive”.
With `CN(C)c1ccc(C(=C2C=CC(=[N+](C)C)C=C2)c2ccc(N(C)C)cc2)cc1` the Potency [13] was 5.35 µM (active), the Potency [14] was 2.75 µM (active) and the Potency [5] was 8.58 µM (active). For the same molecule, the Potency [6] was 4.08 µM (active), the Potency [7] was 1.8 µM (active) and the Potency [9] was 0.794 µM (active). For the same molecule, the Potency [10] was 1 µM (active), the Potency [15] was 3.98 µM (active) and the Potency [16] was 2 µM (active). For the same molecule, the Potency [11] was 1.58 µM (active), the Potency [17] was 12.6 µM (active) and the Potency [18] was 2.51 µM (active).
`O=S(=O)(c1cccc2cnccc12)N1CCCNCC1` showed an activity change, negative = inhibition [2] of -20.4%.
In the case of `C[C@]12C=CC(=O)C=C1CC[C@@H]1[C@@H]2C(=O)C[C@@]2(C)[C@H]1CC[C@]2(O)C(=O)CO`, the Potency [13] is reported as > 92 µM, the Potency [14] is reported as > 92 µM and the Potency [5] is reported as > 92 µM. The Potency [6] was > 92 µM, the Potency [7] was > 92 µM and the Potency [19] was “inactive”. For the same molecule, the Potency [9] was “inactive”, the activity change, negative = cytotoxicity [10] was -17% and the Potency [15] was “inactive”. The Potency [16] was “inactive”, the Potency [11] was “inactive” and the Potency [17] was “inactive”. The Potency [18] was “inactive”.
In the case of `O=c1oc2c(O)c(O)cc3c(=O)oc4c(O)c(O)cc1c4c23`, the Potency [20] is reported as 15.8 µM (active), the Potency [4] is reported as > 46 µM and the Potency [8] is reported as > 46 µM.
In the case of `O=C(O)c1cccnc1`, the Potency [20] is reported as “inactive”, the activity change, negative = inhibition [2] is reported as -4.12% and the activity, negative = inhibition [3] is reported as 3.94%. For the same molecule, the outcome [12] was “inactive”.
Molecule `COc1cc([C@@H]2c3cc4c(cc3[C@H](O)[C@H]3COC(=O)[C@H]23)OCO4)cc(OC)c1OC` has an activity change, negative = inhibition [1] of 20.7% and an activity, negative = inhibition [3] of 6.38%.
